Assay results from PubChem BioAssay (NCATS).
“And” between values parts separate entries of the source, which are not always exact repeats. Equal values may be shown once. Inconclusive results are not listed. More than one record can exist for a structure, and the calls need not agree. The source made the active and inactive calls. Calls follow the shape of the dose curve; as a rule, active = well fitted curve in the direction sought with a large enough effect; inconclusive = small, poorly fitted or top-dose-only effect, or another doubt; inactive = no such curve, though single readings can be large; an effect the other way counts as inactive or inconclusive.

Columns and labels:
[1] = Viability qHTS for spleen associated tyrosine kinase inhibitor (SYKi) naive MV4-11 cells (AID 1963823); also: nearly all actives have a fitted effect of over 40% in size
Outline: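 Seeding of 500 SYKi-naive MV4-11 cells per well onto pre-dispensed compounds preceded a 72 hr incubation at 37 C. Luminescent CellTiter-Glo signal, read after 10 min at room temperature, reflected viable cells.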

[2] = Viability qHTS for spleen associated tyrosine kinase inhibitor (SYKi) drug resistant MV4-11 cells (AID 1963824); also: nearly all actives have a fitted effect of over 35% in size
Outline: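 CellTiter-Glo luminescence, read 10 min after reagent addition, reports viability after a 72 hr compound exposure. Cells are an MV4-11 line made resistant to SYK inhibition, seeded at 500 per well onto compound-containing plates.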

[3] = Quantitative highthroughput screen to assess conditional lethalithy of SEM cells grown in RPMI1640 with unreated serum (RPMI+s) (AID 1963883); also: nearly all actives have a fitted effect of over 35% in size;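 as to Viability: 100% = DMSO wells and 0% = empty wells without cells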
Outline: (§1)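 Each medium arm—HPLM with 10% dialyzed FBS, or RPMI1640 with 5 mM glucose and 10% untreated or dialyzed FBS—was screened against an 11-point, 3-fold compound titration for 48 h at 37 °C, with CellTiter-Glo luminescence as endpoint.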

[4] = Cellular viability qHTS for adrenocortical cancer (ACC) cell line SW-13 (AID 1963989); details: SW-13 ACC cells viability, CellTiter-Glo, 48 h; activity (max response): stronger effect = lower value; also: nearly all actives have a fitted effect of over 65% in size;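 as to activity (max response): cells grown in serum-free medium with ITS supplement; % is scaled to controls: 0 for no effect and ±100 for the full control effect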
Outline: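 Viability was read as CellTiter-Glo luminescence after 48 h compound treatment (up to 46 uM final) of SW-13 cells grown serum-free; titration curves were fit with a four-parameter logistic model to give IC50 and efficacy.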

[5] = Cellular viability qHTS for adrenocortical cancer (ACC) cell line NCI-H295R (AID 1963990); also: nearly all actives have a fitted effect of over 60% in size
Outline: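 CellTiter-Glo ATP luminescence, read 48 h after compound addition, measured viability of NCI-H295R adrenocortical cells grown serum-free with ITS. Final concentrations spanned up to 46 uM. Data normalized to DMSO and doxorubicin, fitted for IC50 and maximal response.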

[6] = Quantitative highthroughput screen to assess conditional lethalithy of SEM cells grown in Human Plasma-Like Medium with dialyzed fetal bovine serum (HPLM+ds) (AID 1963882); also: nearly all actives have a fitted effect of over 35% in size; as to Viability: series mostly up to about 46 µM
Outline: as §1

[7] = Quantitative highthroughput screen to assess conditional lethalithy of SEM cells grown in RPMI1640 with dialyzed fetal bovine serum (RPMI+ds) (AID 1963884); also: nearly all actives have a fitted effect of over 35% in size;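 as to Viability: series mostly up to about 46 µM; 100% = DMSO control wells and 0% = empty wells without cells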
Outline: as §1

[8] = Quantitative highthroughput screen to assess conditional lethalithy of P12 Ichikawa cells grown in RPMI1640 with dialyzed fetal bovine serum (RPMI+ds) (AID 1963880); details: Potency: P12-Ichikawa viability; also: nearly all actives have a fitted effect of over 35% in size
Outline: as §1

[9] = Quantitative highthroughput screen to assess conditional lethalithy of P12 Ichikawa cells grown in RPMI1640 with untreated serum (RPMI+s) (AID 1963881); details: Potency: viability; also: nearly all actives have a fitted effect of over 35% in size
Outline: as §1
Potency is read from the fitted curve at half-maximal effect.

COc1cc(Oc2ccnc3cc(OC)c(OC)cc23)ccc1NC(=O)NC(C)c1nccs1 (stereo not drawn)
active: Potency [2] 14.8 µM | Potency [3] 33.2 µM
inactive and 7.42 µM (active): Potency [1]
inactive: activity (max response) [4] 0.628%

c1ccc2c(-c3cnn4cc(-c5ccc(N6CCNCC6)cc5)cnc34)ccnc2c1
active: Potency [1] 0.525 µM | Potency [2] 0.833 µM | Potency [3] 5.26 µM | Potency [4] 3.98 µM | Potency [5] 3.16 µM

NC(=O)Nc1sc(-c2ccc(F)cc2)cc1C(N)=O
inactive: activity (max response) [4] -22.4%
active: Potency [1] 1.86 µM | Potency [2] 3.32 µM | Potency [6] 16.6 µM | Potency [3] 1.32 µM | Potency [7] 14.8 µM | Potency [5] 25.1 µM

CCn1cc(C(=O)O)c(=O)c2cc(F)c(N3CCN(C)CC3)cc21
inactive and 16.6 µM (active): Potency [2]
inactive: Potency [1] | Potency [6] | Potency [3] | Potency [7] | activity (max response) [4] 10.8% and 4.42% | Potency [5]
active: Potency [8] 4.69 µM | Potency [9] 4.18 µM

CN(C)Cc1cccc(N=C(c2ccccc2)c2c(O)[nH]c3cc(C(=O)N(C)C)ccc23)c1
inactive: Potency [5]
active: Potency [1] 2.95 µM | Potency [2] 7.42 µM | Potency [3] 7.43 µM | Potency [7] 10.5 µM

CC1(C)CCC2=C(O1)c1ccccc1C(=O)C2=O
active: Potency [1] 8.33 µM | Potency [2] 7.42 µM | Potency [3] 26.4 µM | Potency [7] 18.7 µM | Potency [4] 15.8 µM | Potency [5] 8.91 µM

Cc1cc(Nc2cc(CN3CCOCC3)c3nc(C)c(Cc4ccc(Cl)cc4F)n3n2)n[nH]1
active: Potency [1] 146 nM and 148 nM | Potency [2] 259 nM and 235 nM | Potency [8] 7.43 µM | Potency [6] 1.66 µM | Potency [3] 2.09 µM | Potency [7] 1.48 µM | Potency [4] 2.51 µM | Potency [5] 7.94 µM

Clc1cc(Cl)cc(CNc2ncncc2-c2ccc3c(c2)OCO3)c1
active: Potency [1] 20.6 µM | Potency [2] 9.34 µM | Potency [3] 26.4 µM | Potency [4] 10 µM | Potency [5] 3.55 µM

CCc1nc(C(N)=O)c(Nc2ccc(N3CCC(N4CCN(C)CC4)CC3)c(OC)c2)nc1NC1CCOCC1
active: Potency [1] 9 nM and 18.6 nM | Potency [2] 11.4 nM and 26.3 nM | Potency [3] 0.295 µM | Potency [7] 0.209 µM | Potency [4] 17.8 µM | Potency [5] 2.82 µM

COc1ccc(S(=O)(=O)Nc2cccnc2Nc2ccc(O)cc2)cc1
active: Potency [1] 0.934 µM | Potency [2] 0.833 µM | Potency [9] 3.32 µM | Potency [6] 2.35 µM | Potency [4] 3.16 µM

Nc1ncnc2c1nc(Cl)n2[C@@H]1O[C@H](CO)[C@@H](O)[C@@H]1O
active: Potency [1] 2.35 µM | Potency [2] 2.95 µM | Potency [6] 11.8 µM | Potency [3] 14.8 µM | Potency [7] 8.33 µM

CC[C@H](CC#N)OC(=O)N[C@@H](C)c1cccc(NC(=O)Nc2ccc(-c3cnco3)c(OC)c2)c1
active: Potency [1] 326 nM and 263 nM | Potency [2] 231 nM and 263 nM | Potency [3] 2.09 µM | Potency [4] 28.2 µM

C[C@@H]1COCCN1c1cc(=O)n2c(n1)N(Cc1cncc(Cl)c1)[C@H](C(F)(F)F)CC2
inactive: activity (max response) [4] 2.98% | Potency [5]
active: Potency [1] 6.51 µM | Potency [2] 4.11 µM | Potency [8] 9.33 µM | Potency [9] 9.33 µM

C[C@@H]1CC(=O)NN=C1c1ccc(NN=C(C#N)C#N)cc1
inactive: Potency [5]
active: Potency [1] 13.3 µM | Potency [2] 15 µM | Potency [8] 26.4 µM | Potency [6] 18.7 µM | Potency [7] 16.6 µM

Cn1c2ccccc2c2c3c(c4c5ccccc5n(CCC#N)c4c21)CNC3=O
active: Potency [1] 0.0651 µM | Potency [2] 0.259 µM | Potency [6] 0.372 µM | Potency [3] 0.526 µM | Potency [7] 0.418 µM | Potency [5] 3.55 µM

O=C(NOCC1CC1)c1ccc(F)c(F)c1Nc1ccc(I)cc1Cl
active: Potency [1] 3.76 µM | Potency [2] 3.35 µM and 2.91 µM and 2.35 µM | Potency [9] 2.64 µM | Potency [6] 7.43 µM | Potency [4] 10.3 µM and 4.47 µM | Potency [5] 3.26 µM and 6.31 µM

CCCS(=O)(=O)Nc1ccc(F)c(C(=O)c2c[nH]c3ncc(Cl)cc23)c1F
active: Potency [1] 11.6 µM | Potency [2] 11.8 µM | Potency [6] 9.35 µM | Potency [3] 11.8 µM | Potency [7] 13.2 µM
